An excerpt weighted towards active compounds, which were near 17% of everything screened.
HepG2 viability: kills HepG2 cells in TGF-b inhibitor counter-screen | HepG2 CAGA-GFP viability, ATP luminescence, 18 h | Potency, µM (highest dose often 46.1 µM), usual class: cytotoxic | 0.76% of 410,000 active
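CellTiter-Glo luminescence gave cytotoxicity after 18 hours at 37 degrees C. The cells were HepG2 CAGA-GFP in 1% FBS DMEM, stimulated with 500 pg/mL TGF-beta after compound addition. %Activity was normalised to no-cell wells (complete cell-killing) and DMSO (no toxicity), and curves were fitted and classified.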
TGFb SMAD3 inh: blocks TGF-b signaling | Potency, µM (doses to about 46.1 µM), usual class: inhibitors | 1.2% of 410,000 active | AID 588855 | HepG2 CAGA-GFP TGF-b/SMAD3 reporter, GFP fluorescence, 18 h; TGF-beta stimulated, 500 pg/mL final; also: nearly all actives have a fitted effect of over 65% in size
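TGF-beta reporter screen: HEPG2 CAGA-GFP, 1% FBS, 500 pg/mL TGF-beta final, 18 h; per-cell GFP summed per well; curves fitted and categorized by class.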
HT1080 IDH1KD tx: kills HT-1080 cells with IDH1 knockdown. HT-1080 IDH1 knockdown viability, ATP luminescence, 48 h. Potency, µM (top dose mostly 46.1 µM), actives largely listed as cytotoxic. 2% of 360,000 active. AID 686971
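HT-1080-IDH1KD cells (IDH1 knocked down), 750/well in RPMI with 5% FBS, treated with compound 48 h at 37 degrees C. Viability by CellTiter-Glo luminescence, normalised to DMSO and no-cell wells; concentration-response curves classed.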
DT40 TDP1 CPT: growth inhibition of DT40 Tdp1-/-;hTDP1 cells with camptothecin (screen for TDP1 inhibitors); chicken DT40 Tdp1-/-;hTDP1 cells + 20 nM CPT, ATP luminescence, 48 h; 12% of 420,000 active; Potency, µM (top dose mostly 46.2 µM), hits mostly inhibitors; also: nearly all actives have a fitted effect of over 55% in size
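Cell growth measured by CellTiter-Glo luminescence after a minimum 48 h, 37 C compound exposure with 20 nM CPT in Tdp1-knockout DT40 cells stably expressing hTDP1, seeded 400/well; qHTS titration format.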
TDP1 cell noCPT: qHTS for Inhibitors of human tyrosyl-DNA phosphodiesterase 1 (TDP1): qHTS in cells in absence of CPT; DT40 Tdp1-/- hTDP1 cells, no CPT, ATP luminescence, 48 h; Potency, µM (titrated, usually from 46.2 µM), actives largely listed as inhibitors; 15% of 420,000 active; also: nearly all actives have a fitted effect of over 55% in size
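Cells were dispensed at 400 per well, compounds added by pin tool, plates incubated ≥48 hr at 37 °C, then CellTiter-Glo added for 30 min at room temperature before luminescence reading. Line: DT40 Tdp1-/- complemented with hTDP1; camptothecin omitted.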
HT1080-NT tox: kills 2HG-producing HT-1080-NT fibrosarcoma cells. HT-1080-NT fibrosarcoma viability, CellTiter-Glo ATP luminescence, 48 h. Potency, µM (top dose mostly 46.1 µM), hits mostly cytotoxic. 1.6% of 360,000 active. AID 686970;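 also: NT is the 2HG producing partner of a matched IDH1 knockdown line; nearly all actives have a fitted effect of over 55% in size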
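A 48-hour cytotoxicity screen used HT-1080-NT cells plated 2 hours before compound delivery. ATP-based CellTiter-Glo luminescence measured viability, normalized to DMSO and no-cell controls.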
Numbers stand for hits; 0 = inactive; ? = inconclusive; - = not tested or not shown. Calls follow the shape of the dose curve; as a rule, active = well fitted curve in the direction sought with a large enough effect; inconclusive = small, poorly fitted or top-dose-only effect, or another doubt; inactive = no such curve, though single readings can be large; an effect the other way counts as inactive or inconclusive.

SMILES	HepG2 viability	TGFb SMAD3 inh	HT1080 IDH1KD tx	DT40 TDP1 CPT	TDP1 cell noCPT	HT1080-NT tox
CCOC(=O)c1cccc(C2=C(CNC(=O)c3nccs3)[C@H]3CC[C@@H](C2)N3Cc2ccccc2)c1	0	0	0	14.6µM	23.1µM	0
CCN(CC)CCCOC(=O)C(OC)(c1ccccc1)c1ccccc1	0	0	0	0	0	0
CC(C)C[C@H]1C(=O)N2CCC[C@H]2[C@]2(O)O[C@](NC(=O)[C@@H]3C=C4c5cccc6[nH]cc(c56)C[C@H]4N(C)C3)(C(C)C)C(=O)N12	0	0	0	21µM	16µM	0
Cc1cc(OCC(=O)NCc2ccncc2)c2c3c(c(=O)oc2c1)CCCC3	0	0	0	?	?	0
N/C(=N\[N+](=O)[O-])N1CCN(C(=O)Oc2ccccc2)CC1	0	0	0	0	0	0
CCN(Cc1ccccc1)C(=O)Cn1c(=O)oc2ccccc21	0	0	0	0	0	0
O=C(CCc1ccccc1)N1C[C@H]2C[C@@H](C1)c1cccc(=O)n1C2	0	0	0	0	0	0
CCCc1cc(N2CCN(c3cccc(C)c3C)CC2)n2cnnc2n1	0	0	-	16µM	18µM	-
CCOC(=O)c1ccc(NC(=O)CCc2nc(-c3ccc(C)cc3)no2)cc1	0	0	?	?	20.6µM	?
CC(=O)Nc1ccc(OC(=O)N2CCN(/[N+]([O-])=N/Oc3ccc([N+](=O)[O-])cc3[N+](=O)[O-])CC2)cc1	0	?	-	-	-	-
CCN1C[C@]2(COC)[C@H](O)C[C@H](OC)[C@]34C1C([C@H](OC)[C@H]23)[C@]1(OC(C)=O)C2[C@@H](OC(=O)c3ccccc3)C(O)(C[C@H]24)[C@@H](OC)[C@@H]1O	-	-	-	0	0	-
C[C@@]12C(=O)N(Cc3ccco3)CC(=O)N1[C@H]1c3ccccc3OC[C@@H]1[C@@H]2c1ccccc1	0	0	0	?	?	0
O=C(Nc1ccccc1)N1CC2CC(C1)c1cccc(=O)n1C2 (configuration not stated)	0	0	0	0	0	0
Cc1ccccc1N1CCN(S(=O)(=O)c2nnc(NC(=O)c3ccc(Cl)cc3)s2)CC1	0	0	-	0	?	-
COC(C(=O)C(O)C(C)O)C1Cc2cc3cc(OC4CC(OC5CC(O)C(O)C(C)O5)C(O)C(C)O4)c(C)c(O)c3c(O)c2C(=O)C1OC1CC(OC2CC(OC3CC(C)(O)C(O)C(C)O3)C(O)C(C)O2)C(O)C(C)O1 (configuration not stated)	0	0.63µM	-	0.16µM	0.028µM	-
C[N@+]12CCCC[C@@H]1CCC(=C(c1cccs1)c1cccs1)C2	-	-	-	27µM	19µM	-
CCOC(=O)N1CCC(NC(=O)CCc2nc(C3=CCN(C)CC3)no2)CC1	0	0	0	0	0	0
CCOC(=O)C1(CCc2ccccc2)CCN(Cc2cccc3c2OCO3)CC1	0	0	?	?	9.2µM	?
COc1ccc(C(CNC(=O)Cc2ccc(Cl)c(Cl)c2)N(C)C)cc1 (configuration not stated)	0	0	0	?	?	0
C=C1C(=O)O[C@H]2C[C@@H](C)[C@@H]3C=CC(=O)[C@@]3(C)C[C@H]12	7.94µM	4.47µM	8.2µM	1.03µM	0.651µM	?
COc1cc(/C=C/c2ccc3cccc(OC)c3n2)c(OC(C)=O)c([N+](=O)[O-])c1	0	?	?	12µM	15µM	?
COC(=O)C1=C(c2cccc(OC)c2OC)C[C@@H]2CC[C@H]1N2C(=O)NCCNC(C)=O	0	0	0	0	0	0
CCCCCCCn1c(=O)c(C(=O)Nc2cnccn2)c(O)c2ccccc21	0	0	?	0.82µM	0.58µM	0
COC(=O)C1=C(C)NC(COC(N)=O)=C(C(=O)OC(C)C)C1c1cccc(Cl)c1Cl (configuration not stated)	-	-	-	30µM	33µM	-
COc1ccc(CCNc2nc3c(c(=O)n(C)c(=O)n3C)n2Cc2ccc(F)cc2)cc1OC	0	0	-	6.5µM	3.3µM	-
Cc1ccc(C)c(C2(O)CC(C)N(C)CC2C)c1 (configuration not stated)	0	0	0	0	?	0
O=C(COc1ccc(Br)cc1)N1CCN(Cc2c[nH]c3ccccc23)CC1	0	11.2µM	0	1.3µM	2.31µM	0

Screens: PubChem BioAssay, National Center for Advancing Translational Sciences (NCATS)
